Assay results taken from PubChem BioAssay.
Active and inactive are the calls of the source.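 How the source made its calls: active means inhibition above 20% together with a positive visual image hit; inconclusive means visual image hit but inhibition not above 20%; inactive means no visual image hit.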

Experiment: inhibitors of TNFa-induced NFkB p65 translocation, primary screen, imaging, HUVEC, MLSMR starter and 10KST1 sets (AID 438);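 further: compound added about 3h40 before a 20 min TNFalpha stimulation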;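 on inhibition: signal is the nuclear over cytoplasmic p65 intensity ratio per well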
Settings: HUVEC TNFa-induced p65 nuclear translocation; cell count: measured here: nuclei count (cytotoxicity indicator), at 2.08 µM; inhibition: at 2 µM, stronger effect = higher value, 0% TNFa-plus-vehicle, 100% no-TNFa wells

| SMILES | inhibition | cell count |
| --- | --- | --- |
| O=C(OCC(=O)c1cccs1)C1=COCCO1 | -7.6% (inactive) | 656 |
| Cc1ccc(-c2cn3cccnc3n2)cc1NC(=O)c1ccc(Br)o1 | 4.7% (inactive) | 420 |
| Cc1cnc(NC(=O)CSc2nc3ccccc3c(=O)[nH]2)s1 | 8.9% (inactive) | 281 |
| CCCCn1nnnc1NCc1cccs1 | 2.9% (inactive) | 412 |
| CCCOc1cccc(NC(=O)c2c(-c3ccccc3)noc2C)c1 | 2% (inactive) | 515 |
| CCC(=O)N1C(=O)CCN(C(C)=O)c2ccccc21 | 11.3% (inactive) | 454 |
| O=C(NCc1ccc2c(c1)OCO2)C1CCC(CNc2c(N3CCCCC3)c(=O)c2=O)CC1 (stereo not given) | 6.8% (inactive) | 579 |
| O=C(Cc1c(F)cccc1Cl)Nc1ccncc1 | 4.3% (inactive) | 285 |
| CSc1nc(N2CCOCC2)c2ccccc2n1 | -29.3% (inactive) | 730 |
| Nc1ccc(-n2c(N)c(C(=O)NCc3ccc4c(c3)OCO4)c3nc4ccccc4nc32)cc1 | -17.4% (inactive) | 334 |
| COc1ccc(S(=O)(=O)Cc2ccc(C(=O)N3CCOCC3)o2)cc1 | -0.2% (inactive) | 551 |
| Cc1sc2nc(SCC(=O)N3CCN(CCO)CC3)n(-c3ccccc3)c(=O)c2c1C | 7% (inactive) | 397 |
| CCc1ccc(C2CC(c3cccc(OC)c3)n3nc(N)nc3N2)cc1 (stereo not given) | 7.5% (inactive) | 528 |
| CCCc1cc(C(=O)Nc2ccccc2C(=O)OC)no1 | 5.5% (inactive) | 864 |
| COc1cccc(C(=O)Nc2c(C(N)=O)oc3ccccc23)c1 | -14.6% (inactive) | 702 |
| Nc1nc2n(n1)C(c1cccc(Cl)c1)CC(c1ccc(F)cc1)N2 (stereo not given) | -12.4% (inactive) | 678 |
| O=C(O)C1CCCN1c1ncnc2c1oc1ccccc12 (stereo not given) | -4.4% (inactive) | 626 |
| Cc1cc(C)nc(NS(=O)(=O)c2ccc(NC(=O)Cn3c(=O)oc4ccccc43)cc2)n1 | 0.5% (inactive) | 490 |
| CCCCn1c(CN(C)Cc2ccccc2)nc2c1c(=O)n(C)c(=O)n2C | -6.1% (inactive) | 227 |
| Oc1cccc(Nc2nc(NCC3CCCO3)c3ccccc3n2)c1 (stereo not given) | -70.4% (inactive) | 555 |

| SMILES | inhibition | cell count |
| --- | --- | --- |
| Cc1ccc(-n2c(SCC3CCCCO3)nnc2-c2ccco2)cc1 (stereo not given) | 0.5% (inactive) | 573 |
| Cc1ccc(S(=O)(=O)NCCSc2nnnn2-c2ccc(C(N)=O)cc2)cc1 | -2.6% (inactive) | 650 |
| CCN1CCN(CCNC(=O)c2cn(C(C)c3ccccc3F)nn2)CC1 (stereo not given) | -29.6% (inactive) | 560 |
| C(#Cc1ccccc1)Cn1nnc2ccccc21 | 18% (inactive) | 288 |
| Cc1nccn1CCCN1C(=O)OC2(CCCCC2)C1(C)O (stereo not given) | -3% (inactive) | 350 |
| CCOc1cc2[nH]c(=S)n(CC3CCCO3)c(=O)c2cc1OCC (stereo not given) | -0.5% (inactive) | 317 |
| Cc1ccccc1Cn1ccc(NC(=O)c2cnn3c(C(F)(F)F)cc(-c4ccco4)nc23)n1 | -3.8% (inactive) | 568 |
| O=C1c2ccccc2C(Nc2ccc3nc(-c4cccnc4)[nH]c3c2)N1Cc1ccco1 (stereo not given) | -9.4% (inactive) | 493 |
| CCOc1ccc(N(CC(=O)NC2CCCC(C)C2C)S(=O)(=O)c2c(C)noc2C)cc1 (stereo not given) | 4% (inactive) | 872 |
| CCOC(=O)Cn1ncc(-c2ccccc2)c1N | -0.5% (inactive) | 582 |
| CS(=O)(=O)N(CC(=O)Nc1cccc(F)c1)Cc1ccccc1 | -0.2% (inactive) | 381 |
| Cc1cc(/C=N/n2cnnc2)c(C)n1-c1cccc(Cl)c1 | 4.7% (inactive) | 567 |
| CCOC(=O)c1[nH]c(C)c(C(=O)Nc2ccc(C)cc2C)c1C | 5.8% (inactive) | 505 |
| CCOC(=O)n1c(SCC(=O)N(CC)CC)nc2ccccc21 | 1% (inactive) | 522 |
| CCNc1ccc2c(Cl)cc(=O)oc2c1 | -2.5% (inactive) | 356 |
| COCCCNC(=O)CCCn1c(=O)c2ccccc2n(CC(=O)Nc2c(C)cccc2C)c1=O | -4.7% (inactive) | 709 |
| CC(=O)NC(C)C(=O)OCC(=O)Nc1ccc(Br)cc1 (stereo not given) | 6.9% (inactive) | 436 |
| O=C1c2ccccc2C(Nc2ccc(F)cc2F)N1CCN1CCOCC1 (stereo not given) | 1.8% (inactive) | 791 |
| COC(=O)[C@H](CCSC)NC(=O)Nc1cc(C)ccc1C | -7.4% (inactive) | 476 |
| CC(=O)Nc1ccc(NC(=O)C(C)Oc2ccccc2F)cc1 (stereo not given) | 3.9% (inactive) | 321 |
